Test results published in PubChem BioAssay AID602475 (National Center for Advancing Translational Sciences (NCATS), 2012).
Results filed as inconclusive are left out. A call without a number means that no potency is given here. The source made the active and inactive calls. Calls follow the shape of the dose curve; as a rule, active = well fitted inhibition curve with a large enough effect; inconclusive = small, poorly fitted or top-dose-only effect; inactive = no such curve, though single readings can be large or run the other way.

Each compound was assayed against Luciferin 4-monooxygenase (Photinus pyralis) (UniProt P08659) (assay: FLuc inhibitory activity for the follow-up compounds in a biochemical assay with an in-house formulation of detection reagent). Details: purified FLuc, luminescence; series mostly up to 25.6 µM.
Chain of Luciferin 4-monooxygenase (Photinus pyralis) (P08659 whole entry, looked up): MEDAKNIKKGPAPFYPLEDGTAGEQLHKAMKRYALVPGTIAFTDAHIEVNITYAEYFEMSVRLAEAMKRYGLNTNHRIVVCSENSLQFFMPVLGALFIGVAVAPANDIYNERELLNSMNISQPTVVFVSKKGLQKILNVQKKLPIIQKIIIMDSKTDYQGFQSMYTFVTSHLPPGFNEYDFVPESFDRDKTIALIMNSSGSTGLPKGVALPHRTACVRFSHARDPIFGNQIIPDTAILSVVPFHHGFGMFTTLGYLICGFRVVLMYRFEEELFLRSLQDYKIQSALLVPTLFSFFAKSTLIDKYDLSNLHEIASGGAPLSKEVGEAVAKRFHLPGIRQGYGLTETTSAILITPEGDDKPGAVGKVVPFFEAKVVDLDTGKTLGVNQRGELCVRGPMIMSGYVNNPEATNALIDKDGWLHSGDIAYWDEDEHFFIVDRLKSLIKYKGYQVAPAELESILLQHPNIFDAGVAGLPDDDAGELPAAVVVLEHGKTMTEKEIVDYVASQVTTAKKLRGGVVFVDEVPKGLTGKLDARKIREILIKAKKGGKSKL
Description: NCGC Assay Overview: Firefly (Photinus pyralis) luciferase is one of the most commonly used transcriptional reporters. It is considered one of the more dynamically responsive reporters - that is, responsive to changes in reporter transcription - as it requires no post-translational modifications and is enzymatically active directly after protein synthesis (Wood, 1998). With no endogenous expression in mammalian cells and without the requirement of external excitation, it offers very little background signal, thus generally providing excellent signal to background for most assays. Previous profiling work to determine the prevalence of compounds that affect FLuc enzymatic activity (PubChem AID 411) identified that ~3% of the MLSMR library (then at ~72K) inhibited FLuc (Auld et al., 2008). […] Of the compounds identified in this profile that inhibited FLuc, 151 compounds were selected for further analysis, in an effort to better understand their mode of inhibiting FLuc. The assay described here was to determine the activity of the compounds in a FLuc assay that used an in-house formulation of detection reagent.
NCGC Assay Protocol Summary: Reagents: 300mM Tris-HCl, 300mM Trizma base, 300mM MgCl, 1% Triton-X100, 5mM DTT, 500uM Coenzyme A trilithium salt (Sigma #C3019),450uM ATP (Sigma #A7699), 1mM D-luciferin sodium salt monohydrate (Biosynth #L8240); 10nM P. pyralis luciferase (Sigma #L9506) Control compounds used were two known firefly luciferase inhibitors (3-(5-(3-chlorophenyl)-1,2,4-oxadiazol-3-yl)benzoic acid and 5-(2-fluorophenyl)-3-phenyl-1,2,4-oxadiazole), and DMSO. Assay Summary: Six microliters of buffer containing firefly luciferase (final concentrations: 50mM Tris acetate, 10nM P. pyralis luciferase) are dispensed into each well of a Greiner white, solid-bottom 1536-well format plate using a flying reagent dispenser (FRD). These assay plates were then treated with 23nL of compound or DMSO using a Kalypsys pin tool, which allows for delivery of a 12-point intraplate titration of each compound to the assay plate (quantitative HTS), with final compound concentrations ranging from approximately ~25uM to 0.1nM. Three microliters of 3X in-house detection reagent was then delivered by FRD to each well (final concentrations in assay: 300mM Tris-HCl, 300mM Trizma base, 300mM MgCl, 1% Triton-X100, 5mM DTT, 500uM Coenzyme A trilithium salt, 450uM ATP, 1mM D-luciferin sodium salt monohydrate). Luciferase activity was then measured using a ViewLux CCD imager (PerkinElmer), with an average exposure time of 2-30 seconds (2X binning, medium/high gain).

SMILES | Potency
O=C(Cc1ccccc1)Nc1ccccc1C(=O)Nc1ccc(C(=O)O)cc1 | inactive
Oc1ccc(-c2nc3ccccc3s2)c(O)c1 | inactive
COc1cccc(-c2nc3ccccc3s2)c1 | 7.79 µM (active)
Cn1c(N/N=C/c2cc3ccccc3nc2Cl)nc2ccccc21 | inactive
COc1ccc(C(=O)Nc2nc3ccc(OC)cc3s2)cc1 | inactive
CN(C)c1cccc(C(=O)Nc2ccc(-c3nc4ccccc4s3)cc2)c1 | inactive
O=C(Nc1ccccc1C(=O)O)c1cccc(C(=O)Nc2ccccc2C(=O)O)c1 | inactive
O=C(O)c1cccc(NC(=O)c2cccc(S(=O)(=O)N3CCc4ccccc4C3)c2)c1 | inactive
O=C(O)c1ccccc1NC(=O)c1ccccc1Nc1ccccc1 | inactive
COc1ccc(Br)cc1C(=O)Nc1ccc(C(=O)O)cc1 | inactive
COc1ccccc1C(=O)Nc1ccc(C(=O)Nc2ccccc2C(=O)O)cc1 | inactive
COc1ccc(C(=O)Nc2cccc(C(=O)O)c2)cc1S(=O)(=O)N1CCCC1 | inactive
Nc1cccc(-c2nc3ccc(N)cc3s2)c1 | 3.9 µM (active)
O=C(O)c1cccc(NC(=O)c2ccc(Cl)c(S(=O)(=O)N3CCCCCC3)c2)c1 | inactive
COc1ccc2nc(NC(=O)CCc3ccc(OC)c(OC)c3)sc2c1 | inactive
O=C(O)c1cccc(NC(=O)c2cccc(NC(=O)C3CCCO3)c2)c1 (stereo not given) | inactive
CCCC(=O)Nc1nc2ccc(OCC)cc2s1 | inactive
Nc1ccccc1-c1nc2ccccc2s1 | inactive
Nc1ccc(-c2nc3ccc(N)cc3s2)cc1 | 4.91 µM (active)
COc1ccc2nc(NC(=O)CCc3nc(-c4ccccc4F)no3)sc2c1 | 6.94 µM (active)

SMILES | Potency
O=C(Nc1ccccc1C(=O)O)c1cccc(NC(=O)c2ccccc2Br)c1 | inactive
O=C(O)c1ccc(NC(=O)c2ccccc2NC(=O)c2ccccc2Cl)cc1 | inactive
Cc1ccc(C(=O)Nc2ccc(C(=O)O)cc2)cc1S(=O)(=O)NCc1ccccc1 | inactive
O=C(Nc1ccccc1C(=O)O)c1ccccc1 | inactive
Cc1ccc(S(=O)(=O)N2CCOCC2)cc1C(=O)Nc1ccccc1C(=O)O | inactive
Cc1ccc(C(=O)O/N=C(\N)c2ccccn2)cc1 | 0.0619 µM (active)
COc1ccc2nc(NC(=O)c3ccc(S(=O)(=O)N4CCCC(C)C4)cc3)sc2c1 (stereo not given) | inactive
O=C(O)c1cccc(NC(=O)c2ccccc2NC(=O)c2ccco2)c1 | inactive
Cc1ccc2sc(-c3ccc(N)cc3)nc2c1 | 6.19 µM (active)
Cc1cccc(C(=O)Nc2ccccc2C(=O)Nc2ccc(C(=O)O)cc2)c1 | inactive
Cc1ccc(C(=O)Nc2cccc(C(=O)O)c2)cc1S(=O)(=O)N1CCOCC1 | inactive
O=C(O)c1ccc(NC(=O)c2ccccc2NC(=O)c2ccccc2Br)cc1 | inactive
Cc1ccc(C(=O)Nc2cccc(C(=O)O)c2)cc1S(=O)(=O)N1CCCC1 | inactive
COc1ccc(NS(=O)(=O)c2cccc(C(=O)Nc3ccccc3C(=O)O)c2)cc1 | inactive
O=C(Nc1ccccc1C(=O)O)c1cccc(S(=O)(=O)N2CCCC2)c1 | inactive
Cc1cccc(NS(=O)(=O)c2cccc(C(=O)Nc3cccc(C(=O)O)c3)c2)c1 | inactive
Cc1ccccc1C(=O)Nc1cccc(C(=O)Nc2ccccc2C(=O)O)c1 | inactive
COc1ccccc1C(=O)Nc1ccc(C(=O)O)cc1 | inactive
COc1ccc2nc(NC(=O)c3ccc(NS(=O)(=O)c4cccs4)cc3)sc2c1 | inactive
CC(C)(C)C(=O)Nc1ccc(-c2nc3ccccc3s2)cc1 | 0.0219 µM (active)
